Values joined by “and” are separate entries in the source; they are usually repeats but may differ in a detail not shown here. Equal values may be shown once. Compounds without any hit were thinned out: in the full panel of roughly 83,000, 20% have a hit.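 How to read the values: 0–100, growth inhibition (40 = 60% inhibited); 0, no net growth; -100 to 0, cell death (-40 = 40% of starting cells died; -100 = all dead).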 Active and inactive are the calls of the source. The calls were made as follows: active = growth percent below 10; inactive = the rest.
Tests used:
Experiment in all cases: NCI-60 one-dose screen, 48 h (100 = growth as untreated, 0 = no growth, -100 = all killed)
Settings in all cases: 10 µM unless noted
NCI-H226 lung = system: NCI-H226 lung
NCI-H322M lung = system: NCI-H322M lung
HOP-62 NSCLC = system: HOP-62 NSCLC
NCI-H460 lung = system: NCI-H460 lung
HOP-92 NSCLC = system: HOP-92 NSCLC
NCI-H522 lung = system: NCI-H522 lung
A549/ATCC NSCLC = system: A549/ATCC NSCLC
786-0 renal = system: 786-0 renal
COLO 205 colon = system: COLO 205 colon
DU-145 prostate = system: DU-145 prostate
K-562 leukemia = system: K-562 leukemia
MALME-3M melanoma = system: MALME-3M melanoma
MDA-MB-231 breast = system: MDA-MB-231 breast
RXF 393 renal = system: RXF 393 renal
SF-268 CNS = system: SF-268 CNS
SF-295 CNS = system: SF-295 CNS
SF-539 CNS = system: SF-539 CNS
UACC-257 melanoma = system: UACC-257 melanoma
M14 melanoma = system: M14 melanoma

Measured: growth

CC[CH2][Sn]([Cl])([Cl])[CH2]CC.Oc1ccccc1C=NCCN=Cc1ccccc1O
51.7% (inactive) and 1.58% (active): RXF 393 renal
50.6% (inactive) and -12.1% (active): COLO 205 colon
active: NCI-H522 lung -87.6% and -83.2% | K-562 leukemia 4.37% and -23.9% | MALME-3M melanoma 4.96% and -43.8%
51.4% (inactive) and 5.28% (active): UACC-257 melanoma
inactive: NCI-H226 lung 11% and 17.4% | NCI-H322M lung 105% and 92.4% | HOP-62 NSCLC 103% and 83.8% | NCI-H460 lung 110% and 90.5% | HOP-92 NSCLC 40% and 29.2% | A549/ATCC NSCLC 103% and 92.3% | 786-0 renal 65.2% and 59.1% | DU-145 prostate 81.3% and 76.9% | MDA-MB-231 breast 38.7% and 28.5% | SF-268 CNS 49.7% and 20.3% | SF-295 CNS 93.2% | SF-539 CNS 59.9% and 37.8% | M14 melanoma 69.6% and 39%

C(=NC1CCCCC1)=NC1CCCCC1
inactive: NCI-H226 lung 103% and 57% | HOP-62 NSCLC 109% and 86.8% | NCI-H460 lung 107% and 100% | HOP-92 NSCLC 92.8% and 62.3% | A549/ATCC NSCLC 111% and 87% | 786-0 renal 104% and 87.1% | COLO 205 colon 115% and 88.6% | DU-145 prostate 107% and 97.9% | K-562 leukemia 97.8% and 69% | MALME-3M melanoma 108% and 53.2% | MDA-MB-231 breast 97.2% and 88.3% | RXF 393 renal 109% and 94.6% | SF-268 CNS 108% and 88.2% | SF-295 CNS 87% | SF-539 CNS 101% and 97.7% | UACC-257 melanoma 133% and 44.3% | M14 melanoma 115% and 87.1%

CCCCCCCCCCCCCCCCCC1OCC(COC(=O)O[C@@H](C(=O)O[C@H]2C[C@@]3(O)[C@@H](OC(=O)c4ccccc4)[C@@H]4[C@]5(OC(C)=O)CO[C@@H]5C[C@H](O)[C@@]4(C)C(=O)[C@H](OC(C)=O)C(=C2C)C3(C)C)[C@@H](NC(=O)c2ccccc2)c2ccccc2)O1 (stereo partly specified)
inactive: NCI-H226 lung 53.4% | NCI-H322M lung 58.8% | HOP-62 NSCLC 60.5% | NCI-H460 lung 18.2% | HOP-92 NSCLC 94.8% | NCI-H522 lung 48.6% | A549/ATCC NSCLC 53.2% | 786-0 renal 80.9% | COLO 205 colon 24.7% | DU-145 prostate 44.4% | K-562 leukemia 18.8% | MALME-3M melanoma 59.3% | MDA-MB-231 breast 81.8% | RXF 393 renal 28.1% | SF-268 CNS 59.1% | SF-295 CNS 48.4% | SF-539 CNS 51.2% | UACC-257 melanoma 69.8% | M14 melanoma 37.8%

O=P(O)(Nc1ccccc1)Nc1ccccc1
inactive: NCI-H226 lung 102% | NCI-H322M lung 90.6% | HOP-62 NSCLC 83.3% | NCI-H460 lung 99.2% | HOP-92 NSCLC 89.1% | A549/ATCC NSCLC 91% | 786-0 renal 93.7% | COLO 205 colon 115% | DU-145 prostate 97% | K-562 leukemia 51.9% | MALME-3M melanoma 94.3% | MDA-MB-231 breast 109% | RXF 393 renal 93.9% | SF-268 CNS 102% | SF-295 CNS 96.1% | SF-539 CNS 91.6% | UACC-257 melanoma 89.3% | M14 melanoma 88.4%

C[C@]12CC[C@@H](OC(=O)N(CCCl)N=O)C[C@@H]1CC[C@@H]1[C@@H]2CC[C@]2(C)C(=O)CC[C@@H]12
inactive: HOP-62 NSCLC 38.6% | NCI-H522 lung 51.1% | A549/ATCC NSCLC 10.3% | 786-0 renal 28.4% | K-562 leukemia 23.2% | MALME-3M melanoma 108% | MDA-MB-231 breast 81.9% | RXF 393 renal 78% | SF-268 CNS 30.6% | UACC-257 melanoma 76.2% | M14 melanoma 72.5%
active: NCI-H460 lung -67.5% | HOP-92 NSCLC -10.2% | COLO 205 colon -72.1% | DU-145 prostate -0.658% | SF-295 CNS -15.7% | SF-539 CNS 1.49%

O=[N+]([O-])c1ccc2scc3c4ccccc4nc-3c2c1
inactive: NCI-H322M lung 58.1% | NCI-H460 lung 42.7% | A549/ATCC NSCLC 18.9% | SF-295 CNS 84.7%
active: NCI-H226 lung -32.4% | HOP-62 NSCLC 2.95% | HOP-92 NSCLC -61.8% | NCI-H522 lung -88.8% | 786-0 renal -82.9% | COLO 205 colon -55.6% | DU-145 prostate -7.89% | K-562 leukemia 3.96% | MALME-3M melanoma -45% | MDA-MB-231 breast -76.1% | RXF 393 renal -96.8% | SF-268 CNS -0.718% | SF-539 CNS -45% | UACC-257 melanoma -59.9% | M14 melanoma -54.8%

CC1(C)N=C(N)N=C(N)N1c1ccc(CCC(=O)Nc2ccc(S(=O)(=O)F)cc2)cc1
inactive: HOP-62 NSCLC 47.1% | NCI-H460 lung 14.5% | HOP-92 NSCLC 70.8% | A549/ATCC NSCLC 18.9% | 786-0 renal 21.3% | COLO 205 colon 28.8% | DU-145 prostate 28.1% | K-562 leukemia 12.9% | MALME-3M melanoma 47% | MDA-MB-231 breast 76.4% | RXF 393 renal 47.3% | SF-268 CNS 25.1% | SF-295 CNS 40.3% | SF-539 CNS 28.7% | UACC-257 melanoma 41.1% | M14 melanoma 35.9%

CC1=C2[C@H]3OC(=O)[C@@H](C)[C@@H]3CC[C@@]2(C)C=CC1=O
inactive: NCI-H322M lung 85.8% | HOP-62 NSCLC 111% | NCI-H460 lung 116% | NCI-H522 lung 123% | 786-0 renal 106% | COLO 205 colon 96.7% | DU-145 prostate 109% | K-562 leukemia 110% | MALME-3M melanoma 87.3% | MDA-MB-231 breast 112% | SF-268 CNS 107% | SF-295 CNS 106% | SF-539 CNS 83.3% | M14 melanoma 120%

O=S(=O)(c1ccc(O)cc1)c1ccccc1O
inactive: NCI-H226 lung 104% | NCI-H322M lung 111% | HOP-62 NSCLC 101% | NCI-H460 lung 105% | HOP-92 NSCLC 100% | A549/ATCC NSCLC 112% | COLO 205 colon 112% | DU-145 prostate 111% | K-562 leukemia 98% | MALME-3M melanoma 113% | MDA-MB-231 breast 98.9% | RXF 393 renal 117% | SF-268 CNS 97.3% | SF-295 CNS 112% | SF-539 CNS 103% | UACC-257 melanoma 111%

CC(=O)C(N)Cc1ccccc1 (stereo unspecified)
inactive: HOP-62 NSCLC 85.1% | HOP-92 NSCLC 86.3% | NCI-H522 lung 91.7% | A549/ATCC NSCLC 67.9% | 786-0 renal 96.5% | COLO 205 colon 97.8% | DU-145 prostate 99.3% | K-562 leukemia 98.8% | MALME-3M melanoma 105% | MDA-MB-231 breast 105% | RXF 393 renal 101% | SF-268 CNS 105% | SF-295 CNS 102% | SF-539 CNS 100% | UACC-257 melanoma 73.3% | M14 melanoma 90.1%
